The results in this text go back to PubChem BioAssay.

Molecules are shown by their SMILES. Active and inactive are the calls of the source.

Test [1] is described as follows: E. coli DRC41 culture turbidity changes, primary screen, E. coli filamentation inducer project, strain DRC41, OD650, 48 h (AID 1152).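 Further: E. coli MC1000 strain DRC41 lacking acrAB efflux pump and sulA.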 The following applies: E. coli DRC41 (acrAB sulA), higher = more signal, called active from +8 up or from −8 down.
A short description of test [2]: small-molecule binders of probe aLefty1, primary screen, biochemical, small-molecule microarray, 635/667 nm fluorescence (AID 1153).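 Further: score merges spot fluorescence with signal-to-noise ratio from the scanned slide images.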 To be noted: higher = more signal.
A short description of test [3]: PSAC antagonists in infected red cells, primary screen, cell-based, P. falciparum Indochina, OD700, 1 h (AID 1154). The following applies: P. falciparum Indochina infected RBC osmotic lysis, higher = more signal, called active from +8 up or from −8 down.
Test [4] can be described thus: PSAC antagonists in infected red cells, primary screen, cell-based, P. falciparum Indochina, OD700, 2 h (AID 1155).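 Further: lysis reports solute entry through the parasite surface anion channel PSAC; channel blockers reduce lysis of infected cells.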 The following applies: P. falciparum Indochina infected erythrocytes, osmotic lysis OD700; higher = more signal, called active from +8 up or from −8 down.
Test [5] can be described thus: osmotic lysis modulators in infected erythrocytes, primary screen, PSAC antagonist project, cell-based, P. falciparum Indochina, OD700, 3 h (AID 1156). The following applies: higher = more signal, called active from +8 up or from −8 down.
Test [6] is described as follows: PSAC antagonists in infected red cells, primary screen, cell-based, P. falciparum Indochina, OD700, 18 h (AID 1157). The following applies: P. falciparum Indochina infected erythrocytes, osmotic lysis OD700, 18 h; higher = more signal, called active from +8 up or from −8 down.
Test [7] in a line: modulators of S6 phosphorylation in cells, primary screen, cell-based, A549, cytoblot, luminescence, serum-stimulated (AID 1158).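 Further: serum-stimulated A549 lung adenocarcinoma cells; signal is phosphorylated S6 detected by cytoblot immunostaining with HRP secondary.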 To be noted: A549 phospho-S6 cytoblot, 5 h, higher = more signal.
The target of test [8] is NADPH oxidase 2 (Homo sapiens) (UniProt P04839). Kind of test: NOX2-dependent H2O2 signal modulators, primary screen, NOX inhibitor project, cell-based, HEK293-NOX2, PMA-stimulated, Amplex Red fluorescence (AID 1159). Further: test concentration not given here. To be noted: 45 min, higher = more signal, called active from +8 up or from −8 down.
Chain of NADPH oxidase 2 (Homo sapiens) (P04839 whole entry, looked up): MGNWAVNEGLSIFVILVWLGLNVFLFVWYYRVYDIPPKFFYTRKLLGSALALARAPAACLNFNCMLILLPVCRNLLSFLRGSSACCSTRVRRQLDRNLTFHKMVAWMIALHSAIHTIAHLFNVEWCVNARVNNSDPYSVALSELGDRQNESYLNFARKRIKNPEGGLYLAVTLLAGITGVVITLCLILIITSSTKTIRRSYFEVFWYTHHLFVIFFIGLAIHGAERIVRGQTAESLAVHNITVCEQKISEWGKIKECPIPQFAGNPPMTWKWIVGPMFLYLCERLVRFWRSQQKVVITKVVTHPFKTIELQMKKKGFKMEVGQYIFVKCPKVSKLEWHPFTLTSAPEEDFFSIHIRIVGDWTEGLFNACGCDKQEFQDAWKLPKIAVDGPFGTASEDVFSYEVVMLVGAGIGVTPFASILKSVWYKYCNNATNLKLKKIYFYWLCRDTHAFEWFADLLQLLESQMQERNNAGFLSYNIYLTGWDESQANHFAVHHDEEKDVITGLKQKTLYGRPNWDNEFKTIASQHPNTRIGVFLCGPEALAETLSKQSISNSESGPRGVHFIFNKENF
The target in test [9] is NADPH oxidase 4 (Homo sapiens) (UniProt Q9NPH5). Kind of test: NOX4-dependent H2O2 signal modulators, primary screen, NOX inhibitor project, cell-based, HEK293-NOX4, tetracycline-induced, Amplex Red fluorescence (AID 1160). The following applies: 45 min, higher = more signal, called active from +8 up or from −8 down.
Chain of NADPH oxidase 4 (Homo sapiens) (Q9NPH5 whole entry, looked up): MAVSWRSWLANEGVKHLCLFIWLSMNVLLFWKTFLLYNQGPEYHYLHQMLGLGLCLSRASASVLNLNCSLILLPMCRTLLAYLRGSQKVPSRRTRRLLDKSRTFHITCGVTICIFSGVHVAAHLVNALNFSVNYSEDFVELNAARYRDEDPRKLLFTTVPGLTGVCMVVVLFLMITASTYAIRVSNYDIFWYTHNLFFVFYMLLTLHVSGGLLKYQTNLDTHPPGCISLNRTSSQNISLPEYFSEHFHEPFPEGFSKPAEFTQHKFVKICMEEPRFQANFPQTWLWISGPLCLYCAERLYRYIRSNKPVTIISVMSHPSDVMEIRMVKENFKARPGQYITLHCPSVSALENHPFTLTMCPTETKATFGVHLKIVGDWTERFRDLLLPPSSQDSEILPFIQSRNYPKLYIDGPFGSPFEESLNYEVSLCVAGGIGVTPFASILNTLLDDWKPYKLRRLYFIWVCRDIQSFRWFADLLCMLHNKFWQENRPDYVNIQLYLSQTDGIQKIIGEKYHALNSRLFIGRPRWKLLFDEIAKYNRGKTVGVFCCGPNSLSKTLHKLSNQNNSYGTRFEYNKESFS
Test [10] has as its target NADPH oxidase 5 (Homo sapiens) (UniProt Q96PH1). Kind of test: NOX5-dependent H2O2 signal modulators, primary screen, NOX inhibitor project, cell-based, HEK293-NOX5, Amplex Red fluorescence (AID 1161). To be noted: HEK293-NOX5, ionomycin, 45 min, higher = more signal.

Chain of NADPH oxidase 5 (Homo sapiens) (Q96PH1 whole entry, looked up): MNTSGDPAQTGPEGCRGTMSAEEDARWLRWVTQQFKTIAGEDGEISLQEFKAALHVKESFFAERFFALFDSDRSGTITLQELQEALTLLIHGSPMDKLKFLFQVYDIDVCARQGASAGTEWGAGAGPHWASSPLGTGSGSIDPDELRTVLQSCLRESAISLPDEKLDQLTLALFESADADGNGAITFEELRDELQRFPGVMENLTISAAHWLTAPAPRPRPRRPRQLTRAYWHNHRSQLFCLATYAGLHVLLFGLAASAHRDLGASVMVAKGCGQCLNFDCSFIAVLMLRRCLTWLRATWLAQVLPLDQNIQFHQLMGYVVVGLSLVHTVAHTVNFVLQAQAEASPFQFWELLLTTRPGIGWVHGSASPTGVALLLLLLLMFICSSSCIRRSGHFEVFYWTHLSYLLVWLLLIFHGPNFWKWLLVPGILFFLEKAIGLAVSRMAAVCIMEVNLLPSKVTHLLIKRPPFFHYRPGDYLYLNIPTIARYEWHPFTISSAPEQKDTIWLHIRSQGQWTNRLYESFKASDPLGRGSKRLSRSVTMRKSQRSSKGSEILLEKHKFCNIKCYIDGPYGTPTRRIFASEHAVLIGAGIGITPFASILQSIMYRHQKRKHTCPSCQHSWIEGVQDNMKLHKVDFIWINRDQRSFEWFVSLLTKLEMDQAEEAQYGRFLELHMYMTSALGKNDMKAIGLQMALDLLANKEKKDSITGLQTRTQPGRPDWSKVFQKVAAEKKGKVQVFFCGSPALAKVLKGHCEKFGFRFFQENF

On to `CC(C)[Si](C#C[Si](C(C)C)(C(C)C)C(C)C)(O[C@H](C)c1cn(Cc2ccccc2)nn1)C(C)C`, for which the z-score in test [1] is 1.82 (inactive); in test [3], -0.0395 (inactive); in test [4], 0.0422 (inactive); in [5], -0.915 (inactive); in test [6], 0.0635 (inactive); in test [7] it was -0.217. Further, the results for the z-score in test [8], in test [9] and in test [10] were 0.667 (inactive), -0.748 (inactive) and -2.82, respectively. In test [2], this molecule had a composite z-score of 0.0509.

Regarding `COc1ccc(NC(=O)O[C@H]2[C@H](OC(=O)c3cc4ccccc4[nH]3)[C@@H](OC(=O)c3cc4ccccc4[nH]3)[C@@H](OC)O[C@@H]2CO)cc1`, the z-score in test [1] was 0.799 (inactive); in [3] it was 2.35 (inactive); in test [4], -0.529 (inactive); in test [5] it was 0.52 (inactive); in test [6] it was -0.955 (inactive); in test [7], 1.22. Further, the z-score was -3.65 (inactive) in [8], -1.18 (inactive) in test [9] and -4.46 in test [10]. The molecule also had a composite z-score in test [2] of -0.0529.

As to `COc1ccc([Si](C)(C)[C@@H]2[C@@H](CC(=O)N3CCC[C@H]3CO)O[C@]3(C(=O)N(Cc4cccc(I)c4)c4ccccc43)[C@H]2C)cc1`, the z-score in [1] is -0.423 (inactive); in test [3], 6.47 (inactive); in [4], 0.966 (inactive); in test [5], 1.39 (inactive); in test [6], 0.917 (inactive); in [7] it was 2.02. Further, the results for the z-score in test [8], in test [9] and in test [10] were 2.97 (inactive), 0.91 (inactive) and 4.33, respectively. For the same molecule, in [2], the composite z-score was -0.111.

As for `COc1ccc(C(=O)Nc2ccc(CN3C(=O)[C@]4(O[C@H](CC(=O)N5CCC[C@H]5CO)[C@@H]([Si](C)(C)c5ccc(OC)cc5)[C@@H]4C)c4ccccc43)cc2)cc1`, the z-score was -0.951 (inactive) in test [1]; 7.69 (inactive) in [3]; 1.45 (inactive) in test [4]; -0.749 (inactive) in test [5]; 0.598 (inactive) in test [6]; 0.424 in [7]. Besides, the results for the z-score in test [8], in [9] and in test [10] were 2.62 (inactive), 1.45 (inactive) and 4.87, respectively. Also, in test [2], the composite z-score came out at 0.385.

Consider `CC(C)[C@@H](C(=O)O)n1cc(C2(O)CCCCC2)nn1`, for which the z-score in test [1] is -0.0464 (inactive); in test [3] it was -0.477 (inactive); in test [4], -0.436 (inactive); in test [5], -2.15 (inactive); in test [6], -0.89 (inactive); in test [7] it was 0.0556. For the same molecule, the z-score in [8] is -1.09 (inactive); in test [9], -0.176 (inactive); in [10] it was -0.658. Further, the composite z-score in test [2] was -0.188.

As for `CCCCCCCCCCC(O)C1C=CC2C(=O)NC(=O)C2N1Nc1ccc(Cl)cc1Cl` (stereo not given), the z-score was -2.32 (inactive) in test [1]; 4.61 (inactive) in [3]; 2.51 (inactive) in test [4]; -1.75 (inactive) in test [5]; 1.78 (inactive) in test [6]; -0.428 in [7]. The z-score in [8] was 0.684 (inactive); in test [9], -1.86 (inactive); in test [10], -0.838. Besides, the composite z-score in [2] was 0.335.

As for `COCCOC(=O)N1C(=O)[C@@]2(c3cc(C#CCCO)ccc31)[C@H](c1ccc(OCCO)cc1)N1[C@H](c3ccccc3)[C@H](c3ccccc3)OC(=O)[C@H]1[C@@H]2C(N)=O`, the z-score in test [1] was 0.391 (inactive); in test [3], 12.1 (active); in [4], 2.16 (inactive); in test [5], 0.136 (inactive); in test [6], 0.932 (inactive); in [7] it was -0.296. Moreover, the z-score in test [8] is 1.93 (inactive); in test [9], -0.511 (inactive); in test [10], 0.419. The molecule also displayed a composite z-score in [2] of 0.0329.

In the case of `COC(=O)[C@@]1(Cc2ccc(F)cc2)[C@H]2c3cc(C(=O)N(C)C)n(Cc4ccc(C)o4)c3C[C@H]2CN1C(=O)c1ccccc1`, the z-score in [1] was -0.92 (inactive); in test [3], 5.03 (inactive); in [4], 1.73 (inactive); in [5], 0.951 (inactive); in test [6], 1.3 (inactive); in test [7], -0.239. Moreover, the results for the z-score in [8], in [9] and in [10] were 0.455 (inactive), 0.056 (inactive) and 0.604, respectively. Besides, the composite z-score in test [2] was 2.34.

Take `[N-]=[N+]=Nc1ccccc1C[C@@]1(C(=O)N2CCCCC2)N=C(c2ccc(OCCCO)cc2)O[C@@H]1c1ccccc1N=[N+]=[N-]`: the z-score in [1] is 0.0693 (inactive); in test [3], 31.8 (active); in test [4], 29.5 (active); in test [5] it was 2.52 (inactive); in [6], 3.95 (inactive); in test [7] it was 0.0562. The values for the z-score in test [8], in test [9] and in test [10] were 0.0863 (inactive), -0.141 (inactive) and -0.801, respectively. In test [2], this molecule had a composite z-score of 0.926.

Regarding `C[N+](C)(C)CCCC[C@@H]1NC(=O)[C@@H]2C[C@H](C(=O)NCCCCCCNC(=O)CS)[C@H](c3ccc(O)cc3)N2C1=O`, the z-score in test [1] was -0.432 (inactive); in [3] it was 2.2 (inactive); in test [4], 0.244 (inactive); in test [5], -3.26 (inactive); in [6], -0.114 (inactive); in test [7] it was -0.489. Moreover, the z-score was 0.614 (inactive) in test [8], 0.449 (inactive) in test [9] and 0.0101 in [10]. Besides, in test [2], the composite z-score is -0.101.

On to `CCCC[C@@H]1C[C@H]1[C@@H](NC(=O)c1cccnc1)c1ccc(Cl)cc1`, for which the z-score in test [1] is -3.66 (inactive); in [3], 2.29 (inactive); in [4], 1.51 (inactive); in test [5], 0.395 (inactive); in test [6] it was 1.03 (inactive); in test [7] it was 0.348. The results for the z-score in [8], in test [9] and in test [10] were -0.56 (inactive), -1.3 (inactive) and 0.715, respectively. The same molecule yielded a composite z-score in test [2] of -0.321.
